Source: PubChem BioAssay AID434955 (Southern Research Specialized Biocontainment Screening …, 2010)
Among all 330,000 compounds or so, about 880 (0.27%) were called active. Inconclusive results (about 1%) are left out. The rule behind the calls is not given here. Not all results are given here.

Test: beta-lactam sensitization of Mtb H37Rv, H37Rv (AID 434955);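 note: growth measured after seven days incubation then overnight dye step; 0% = bacteria only wells and 100% = bacteria with antibiotic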
Conditions: M. tuberculosis H37Rv growth with meropenem, percent inhibition, at 25 µM
[1] = measured here: primary screen without meropenem

Compound | inhibition (stronger effect = higher value) | inhibition [1] [%]
CSc1ccc(CN2C(=O)NC3(CCCCCC3)C2=O)cc1 | 19.2% (inactive) | 5.94
CCN(CC)CCNCC(=O)Nc1ccc(Oc2ccccc2)cc1 | -3.27% (inactive) | 3.64
COc1ccc(N2CCN(C(=O)CCNC(=O)c3ccc(Br)cc3)CC2)cc1 | -10.2% (inactive) | -3.75
O=C(NCc1ccccc1)C(c1ccco1)N(C(=O)c1csnn1)c1ccccc1F (configuration not stated) | -3.66% (inactive) | -4.47
COc1ccccc1CN1CC(C(=O)NCCc2cn[nH]c2)CCC1=O (configuration not stated) | -1.38% (inactive) | 3.44
CC1=NCCN1S(=O)(=O)c1ccc(Br)c(C)c1 | 5.04% (inactive) | 10.8
Cn1c(SCC(=O)N2CCOCC2)nnc1-c1ccc(NC(=O)c2ccccc2F)cc1 | -1.25% (inactive) | -0.23
Cc1ccc(S(=O)(=O)N(C)CC(=O)OCC(=O)N2CC(=O)Nc3ccccc32)cc1 | -3.86% (inactive) | -0.77
Cc1csc(Nc2ccc(Cl)cc2)[n+]1-c1ccc(Cl)cc1 | 5.09% (inactive) | -4.07
C=CCC(NCc1ccco1)c1ccc(OC)cc1 (configuration not stated) | -0.53% (inactive) | -3.95
CCCc1ccc(-c2c(C)sc(NC(=O)c3ccnn3C)c2C#N)cc1 | 15.9% (inactive) | -4.16
N#Cc1ccc(OCCN2C(=O)NC3(CCSC3)C2=O)cc1 (configuration not stated) | -7.2% (inactive) | -8.16
CN(C)CCn1c2c(c(SCC(=O)Nc3ccccc3C(F)(F)F)nc1=O)CCCC2 | -6.06% (inactive) | -5.4
O=C(NCCc1ccccc1)C1CCC(Cn2c(=O)c3ccccc3n(Cc3cccnc3)c2=O)CC1 (configuration not stated) | 19.4% (inactive) | 2.41
O=S(=O)(NCC1CC1)c1ccc(F)c(Cl)c1 | -3.45% (inactive) | 1.07
O=C(Nc1ccccc1Cl)/C(Cl)=C(\Cl)S(=O)c1ccccc1 (configuration not stated) | 100% (inactive) | 100
O=C(Oc1c(-c2ccco2)oc2ccccc2c1=O)c1cccnc1 | 92.5% (inactive) | 91.2
Cc1ccc(OCC(=O)Oc2ccccc2[N+](=O)[O-])cc1 | -3.48% (inactive) | -11.4
O=C1NC2(CCCCC2)N=C1c1ccccc1 | -10.1% (inactive) | -2.99
Cc1cc(NC(=O)c2ccccc2C)no1 | -1.93% (inactive) | 3.81
Cc1n[nH]c(=O)c2c(NC(=O)CSc3cc(Cl)ccc3Cl)oc(C)c12 | -5.41% (inactive) | -1.99

Compound | inhibition (stronger effect = higher value) | inhibition [1] [%]
CC(C)C(=O)Nc1nnc(SCC(=O)N2C(C)CCCC2C)s1 (configuration not stated) | 0.21% (inactive) | 10.7
Cc1ccc2c(c1)-c1c(ssc1=S)C(C)(C)N2C(=O)CN1C(=O)c2ccccc2C1=O | -4.41% (inactive) | -1.91
CC1Sc2ccc(C(=O)NCc3ccccc3Cl)cc2NC1=O (configuration not stated) | 6.05% (inactive) | 2.96
COc1cc(C2C(C(=O)OCCC#N)=C(C)NC3=C2S(=O)(=O)c2ccccc23)cc(OC)c1OC (configuration not stated) | 4.16% (inactive) | 1.07
COc1ccc(-c2cc(=O)oc3cc(OC(C)C(=O)Nc4ccc(CN5CCOCC5)cc4)ccc23)cc1 (configuration not stated) | 98.4% (inactive) | 96.8
CC(Sc1nnc2c(n1)C1CCC2(C)C1(C)C)C(=O)Nc1ccccc1 (configuration not stated) | -4.99% (inactive) | -6.12
Nn1c(SCC(=O)Nc2ccc3c(c2)CCC3)nnc1C1CC1 | -4.28% (inactive) | -7.87
C/C=C(\C)C(=O)NCCN1C2=NC[C@H](Cc3ccc(O)cc3)N2C[C@@H]1Cc1ccc(OC)cc1 | -14.9% (inactive) | -6
CSCCC(Nc1ccc(S(=O)(=O)N2CCOCC2)cc1[N+](=O)[O-])C(=O)OCC(=O)N(C(C)C)C(C)C (configuration not stated) | 3.64% (inactive) | 2.01
CCCCC(C(=O)NC(C)(C)C)N(Cc1ccccc1)C(=O)c1snc(C(N)=O)c1N (configuration not stated) | -2.34% (inactive) | 4.81
Fc1ccc2c(c1)C(c1cccnc1)=NNC(c1cccs1)=N2 | 31% (inactive) | 4.96
Cc1ccc(-c2csc(NC(=O)C3=COCCO3)n2)cc1C | 92.7% (inactive) | 99.3
CN(CC(=O)Nc1ccc(S(=O)(=O)N2CCCC2)cc1)Cc1ccc(Cl)c(Cl)c1 | 1.99% (inactive) | 0.57
C=C(C)c1cccc(C(C)(C)NC(=O)N2CCN(c3ncccn3)CC2)c1 | -9.15% (inactive) | -8.65
O=C1C=C(c2ccnc3cc(Cl)ccc23)C[C@@H](c2ccc3c(c2)OCO3)C1 | 52.4% (inactive) | 50.9
CCc1ccc(/C=N/NC(=O)c2ccc(OC3CCCC3)cc2)s1 | 2.88% (inactive) | 3.87
Cc1ccc(-n2cc(CN(C)Cc3nccn3C)c(-c3cccc(C)c3)n2)cc1 | 98.9% (inactive) | 99.4
O=C(NC(=S)N1CCN(Cc2ccccc2)CC1)c1ccccc1 | 36.8% (inactive) | -3.71
CC(OC(=O)CN1C(=O)C2CCCCC2C1=O)C(=O)Nc1ncc(Cl)cc1Cl (configuration not stated) | -4.66% (inactive) | 4.44
C/C(Cc1ccccc1)=N\NC(=O)CNC(=O)c1ccccc1Cl | -6.3% (inactive) | 2.92
CCc1cccc(C)c1NC(=O)COC(=O)Cc1ccsc1 | -1.39% (inactive) | 2.58

Compound | inhibition (stronger effect = higher value) | inhibition [1] [%]
O=S(=O)(c1ccc(F)cc1)N1CCN=C1SCc1cccc(F)c1 | 9.8% (inactive) | 11.2
NC(=O)C1CCN(C(=O)/C(=C/c2ccco2)NC(=O)c2ccccc2)CC1 | -2.14% (inactive) | -8.97
CCCCNCc1ccc(SC)cc1 | -3.24% (inactive) | -0.62
O=C1CC(=O)Nc2cc(S(=O)(=O)N3CCN(c4cccc(C(F)(F)F)c4)CC3)ccc2N1 | -1.42% (inactive) | 4.41
Cc1ccc(N2C(=O)CC(NCc3ccc4c(c3)OCO4)C2=O)cc1Cl (configuration not stated) | -7.15% (inactive) | 0.64
COc1cc(NC(=S)N2CCCC(C)C2)cc(OC)c1OC (configuration not stated) | 0.37% (inactive) | 3.47
CCOc1ccc(NC(=O)C(C)N2C(=O)c3ccccc3C2=O)cc1 (configuration not stated) | -0.05% (inactive) | 0.73
CC(C)NS(=O)(=O)c1ccc(CCC(=O)N2CCOCC2)cc1 | -4.86% (inactive) | -6.67
CC(=O)OCCC(C)C | -5.13% (inactive) | -1
CCOC(=O)c1cn[nH]c1NC(=S)Nc1ccccc1 | -8.22% (inactive) | -3.62
CCCCNC(=O)Cn1nc(C)c(S(=O)(=O)N2CCOCC2)c1C | -4.34% (inactive) | -4.6
Fc1ccc(N2N=C(c3cccs3)CC2c2ccco2)c(F)c1 (configuration not stated) | 35.4% (inactive) | 9.4
Cc1ccc(N(CC(=O)NC2CCCCC2)C(=O)CCCC(=O)Nc2ccccn2)c(C)c1 | -1.33% (inactive) | -1.01
CCSC1=NCCN1C(=O)c1ccc(S(=O)(=O)N(CC)CC)cc1 | 6.44% (inactive) | 0.45
COc1ccccc1-c1oc2ccccc2c1C#CCCCCO | 10.7% (inactive) | 7.25
CC(C)OC(=O)CN1CCN(c2ccc(Cl)cc2)CC1 | -3.97% (inactive) | -7.14
O=C(Nc1cccnc1)c1noc2c1CCCCC2 | 2.93% (inactive) | -8.89
COc1ccc(S(=O)(=O)N2CCCCC2)cc1NC(=O)c1cc([N+](=O)[O-])ccc1N1CCOCC1 | -11.2% (inactive) | -3.23
COC(=O)CC(=O)N1CCN(c2ccc(Cl)c(Cl)c2)CC1 | -8.83% (inactive) | 97.6
Cc1cccc(NC(=O)C(C)N2C(=O)C3C4CC(C(Br)C4Br)C3C2=O)c1 (configuration not stated) | -22.1% (inactive) | -16.2
CC(C)c1ccc(NC(=O)CCN2C(=O)c3ccc([N+](=O)[O-])cc3C2=O)cc1 | -2.88% (inactive) | -6.43

Compound | inhibition (stronger effect = higher value) | inhibition [1] [%]
Cc1nc(COc2cccc(Cl)c2)sc1C(=O)/C=C/N(C)C | -4.65% (inactive) | -0.85
C/C(=N/NC(=O)CSc1ccccn1)c1ccc([N+](=O)[O-])cc1 | -3.17% (inactive) | 6.64
O=C(NC(=O)c1ccccc1)Nc1ccccc1O | 0.65% (inactive) | 3
O=C1[C@@H]2C(c3cccnc3)=NO[C@@H]2C(=O)N1c1ccc(Cl)cc1Cl | -5.66% (inactive) | 0.68
C[C@@H]1C[C@@H]2O[C@H]2/C=C\C=C\C(=O)Cc2c(Cl)c(O)cc(O)c2C(=O)O1 | 29.7% (inactive) | 18.4
CCc1ccc2[nH]c(=O)c(Cc3ccccc3)c(O)c2c1 | -0.83% (inactive) | -2.95
O=C(C1CCCN1S(=O)(=O)c1ccc(Br)cc1)N1CCOCC1 (configuration not stated) | -1.22% (inactive) | 0.94
Cc1c(NC(=O)C(C)OC(=O)c2cc3c4ccccc4n(C)c3s2)c(=O)n(-c2ccccc2)n1C (configuration not stated) | 4.17% (inactive) | 3.63
O=C(CSC1CC(=O)N(CCc2ccccc2)C1=O)Nc1ccc(Cl)cc1 (configuration not stated) | -1.52% (inactive) | -3.81
CCOc1ccc(C(O)Cn2c(=N)n(CCN3CCCCC3)c3ccccc32)cc1 (configuration not stated) | 8.31% (inactive) | 3.41
O=S(=O)(Nc1ccc(Cl)cn1)c1cnc(Cl)c(Br)c1 | -1.47% (inactive) | -1.06
Cc1cc(NC(=O)OC(C)C)ccc1-c1ccc(NC(=O)OC(C)C)cc1C | 0.85% (inactive) | -5.74
CCNC(=O)CC1C(=O)N(c2ccc(OC)cc2)C(=O)N1CCOC (configuration not stated) | 7.04% (inactive) | -0.36
COC(=O)Cc1ccc(NC(=S)NCc2ccco2)cc1 | -6.59% (inactive) | 47.6
Cc1cccc([C@@H]2[C@@H]3C(=O)N(C)C(=O)[C@@H]3[C@@H]3C(=O)Nc4ccccc4C(=O)N23)c1 | -6.47% (inactive) | -0.42
O=C1c2ccccc2C(=O)N1CCOc1ccc(F)cc1 | -2.05% (inactive) | -1.56
Cn1cc(CCC(=O)N2CCCC(C(=O)c3ccc(C(C)(C)C)cc3)C2)cn1 (configuration not stated) | 0.49% (inactive) | 4.84
CCSCc1nc(N)nc(NCCc2ccccc2)n1 | 0.44% (inactive) | 4.31
